Potency and affinity values are given separately. Calls of active or inactive are those of the source. The rule behind the calls is not given here.
Assay: V-ATPase regulators, yeast pH concentration series – S. cerevisiae, pHLuorin, cherry pick 1, dose response (AID 588596)
Details: S. cerevisiae pHLuorin vacuolar pH fluorescence; series mostly up to 33.1 µM

outcome, inactive:
O=C(CCSC1=NCCCN1)c1ccc(F)cc1
O=C(N1CCCC1)C12CCC3CC(CC(C3)C1)C2
CCOC(=O)Cn1c(=O)c(-c2cc(Br)ccc2N)nc2ccccc21
Cc1cccc(N=Cc2[nH]c3ccc(Br)c(Cl)c3c2O)c1

Source: PubChem BioAssay AID588596 (NMMLSC, 2011)
